The chains are these.
T1: UNK ZnF1-3 (human, UniProt Q9C0B0 31-174)
T1 sequence: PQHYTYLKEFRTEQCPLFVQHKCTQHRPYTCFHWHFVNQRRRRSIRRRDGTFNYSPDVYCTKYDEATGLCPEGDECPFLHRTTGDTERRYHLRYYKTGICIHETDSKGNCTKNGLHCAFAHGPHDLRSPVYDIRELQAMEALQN

B1: chr3:100058692:100058693:+_ENSG00000114021_ENST00000480073|hu_mus|motif|central (ssRNA)
RNA: GGGAGUUCUACAGUCCGACGAUCAUAGUCAGGAAAGUAGGUUGUUCCAUAUGGAGAAUUGAAGCACUCAGGCAGAGAAACGGUGUUGGCACCUUGCUUUGCUGCCUCCCGCACUAGGCUACAAGCCCGGGUAAGGUUAUCUGACAACAGAGGAUUGAGCAUCA
B2: chr10:1038552:1038553:+_ENSG00000107937_ENST00000545048|hu_hu|FALSE|FALSE (ssRNA)
RNA: GGGAGUUCUACAGUCCGACGAUCCAUAGAACGGAUGAAUAUCAUCCAAUUUGGGGAAAUCUGUUAGAAUUUGUGAAAGUCUAUCAUGGUAAUUCUGUUGAGUAAAUUUGACUUUUCUCAUGUAAAAAUGUCUAAUGCGAUGUACAACAGAGGAUUGAGCAUCA
B3: chr9:91931296:91931297:+_ENSG00000123975_ENST00000314355|hu_hu|hu_hu_hu_mus_True|48_108 (ssRNA)
RNA: GGGAGUUCUACAGUCCGACGAUCAGAUUGACGAUCCCCAGCUGCACUUCAUUUUUGUUGUUCUUUUGGAAGAGGUCGUCUAAAGAGAAGAAUAUGUGGUUCUGGCUCAUGAAUCAUGUAAUGAACCCAUCCUAGACUCUGUUGCAACAGAGGAUUGAGCAUCA
B4: chr2:62103349:62103350:-_ENSG00000115484_ENST00000544079|hu_mus|motif|central (ssRNA)
RNA: GGGAGUUCUACAGUCCGACGAUCAAUAUAGGCUCUCUCCUCUCGAAGCACUCGAUCCAUCUGGGCAUAGUCAGAUACGGCGGUUUGAUUAUCCAUAUCUGUUUUAGGAGCAGAUAAGCAAAACUGAAUAAGCCCAAUCUUAGCCAACAGAGGAUUGAGCAUCA
B5: chr1:35650007:35650008:-_ENSG00000116560_ENST00000357214|hu_hu|motif|central (ssRNA)
RNA: GGGAGUUCUACAGUCCGACGAUCAUCCAUAAAAAGAUAGCUUUCUUACUAAAAUGCAAGAAUUUAAAAGAUUGGUAUCGGAACAAAAAAACAAAACAAACUGGAAUGAAAGCCUAAAUAUCACAUCUAAAAUCGGGGUUUUUUCAACAGAGGAUUGAGCAUCA
B6: chr2:170668292:170668293:+_ENSG00000138385_ENST00000260956|hu_mus|motif|central (ssRNA)
RNA: GGGAGUUCUACAGUCCGACGAUCACCUAAUUCGCUUUUCUUUUUAAAAGCUUCUGAAGACAAAAAGCAGCUUAAAAUCGGACGGAGGAAUAAAAACACUGCUUACUAAAUAAACUACUUGUCUCUAGCACCAUUUUCUCUUUUCAACAGAGGAUUGAGCAUCA
B7: chr20:57486015:57486016:+_ENSG00000087460_ENST00000306090|hu_mus|FALSE|FALSE (ssRNA)
RNA: GGGAGUUCUACAGUCCGACGAUCCCUUUUUUUUCUUUUUCUUCUGUAGGCCGCCUUAAGCUUACUAAAUUUGGAACAUCUAAGCAAGCUGAAGGGAAGAGGGGUUUUUCAGAAUCACUGGGGGAAAAAGGAAAGGUUGCGGUGCAACAGAGGAUUGAGCAUCA
B8: chr7:93623566:93623567:-_ENSG00000105829_ENST00000222547|hu_hu|FALSE|FALSE (ssRNA)
RNA: GGGAGUUCUACAGUCCGACGAUCGAACAAAUUCCAAAUUCACAAUUACAUGCAUCACCUCAGUUUAAUAAUCCAAUAAAUGAUAAAAAAGACAAAUAAAGAAAACAGCAUCAUAUAGCACAGCAGCUUUGUUUGGCUCCCUCUCAACAGAGGAUUGAGCAUCA
B9: 203424622_203424742_3669_3pUTR_ENSG00000204217_ENST00000374580|human|control|control (ssRNA)
RNA: GGGAGUUCUACAGUCCGACGAUCUUUUAUUUUUAAACAUCUUCUGCAUGUUUAAAUGAUGCAAAAAAUAAUUUCACUCCAUAGGCUUGAAAACAUUUCACAGACAGUUCAUUCCUAUAUCUUUAGACACCAUGGUUGUAGCAGCAACAGAGGAUUGAGCAUCA
B10: chr19:41288892:41288893:-_ENSMUSG00000025016_ENSMUST00000025989|mus_mus|motif|central (ssRNA)
RNA: GGGAGUUCUACAGUCCGACGAUCUGGAUGGAACUGAGAAAGCUGGUUAAUUUUAAGAUAAAUAAAUGAGGUUGAUCCAAACGGAGAUUAAGAUGACAGCAGAUAUAUUCCAUGCAGAAUUGAAUAGCUUUUAAUUUUGUUUUUCAACAGAGGAUUGAGCAUCA
B11: chr6:136599331:136599332:-_ENSG00000029363_ENST00000527536|hu_mus|motif|central (ssRNA)
RNA: GGGAGUUCUACAGUCCGACGAUCGGGGGCAUCUGAGCAUGAUGAACUCUGACUGGGUGGUGUAGCAAUAGGUGAAGGACGGUGAGGUGACCUUGGACUAUUAUCAUAAGCUGAAAGGCCAGGCCAAAUAUCACCAGAAGUAGCCAACAGAGGAUUGAGCAUCA
B12: chr15:40462788:40462789:+_ENSG00000156970_ENST00000287598|hu_mus|FALSE|FALSE (ssRNA)
RNA: GGGAGUUCUACAGUCCGACGAUCAAAGCGGGGGUCAUUAUAAUAGCGCGUCUCUCCUUGGAGUGCUUCUAUCGCUCUCUCCACUAACGCUGACAUGUUACUCUCUUUCCCCCCUUGAGGGUAGUUCUGUUCUGUCCAAUUAAUCAACAGAGGAUUGAGCAUCA
B13: chr2:128501614:128501615:-_ENSMUSG00000014355_ENSMUST00000014499|mus_mus|FALSE|FALSE (ssRNA)
RNA: GGGAGUUCUACAGUCCGACGAUCAGCCACAGGGGAUUCGCCUUUGGAGAGGCUUCUGAGAUGUGCUGUCAGGGAGCUGCUAGUAGUUGCAUUCUGCAGGGUCCCUGCCUGCUCAGGGAACUUUAAAACAGCAUUCUCUUCCUCCAACAGAGGAUUGAGCAUCA
B14: 52131286_52135943_886_CDS_ENSMUSG00000022637_ENSMUST00000114471|mouse|control|control (ssRNA)
RNA: GGGAGUUCUACAGUCCGACGAUCCGUGAGAAAUGCCAUGUAUCCCGGGUGAGUCACAGCCAAGAAGUUCCAAUUCCGUAAAAUAGAGCCCCAGGGCUGAAAUAGCCUGGUAAAAAUAUCAAAUUCAAACACUGAGAUGUAAUCCAACAGAGGAUUGAGCAUCA
B15: chr1:130485734:130485735:-_ENSMUSG00000045382_ENSMUST00000052172|mus_hu|FALSE|FALSE (ssRNA)
RNA: GGGAGUUCUACAGUCCGACGAUCGAUGAAGGAGUCGAUGCUGAUCCCAAUGUAGUAAGGCAGCCAACAGGCGAAGAAAGCCAGGAUGAGGAUGACUGUGGUCUUGAGGGCCUUGCGCUUCUGGUGGCCCUUGGAGUGUGACAGCAACAGAGGAUUGAGCAUCA
B16: chr20:61576232:61576233:+_ENSG00000101193_ENST00000266069|hu_hu|FALSE|FALSE (ssRNA)
RNA: GGGAGUUCUACAGUCCGACGAUCGGAUCCACCACGCAAGCGCAGGCGCUACUUGGGCUCCUCAAUCACACCCUUGCUGAGGUCUGUCAUUUUGGGAUAUUUUACUUUCUUCUGGUCCAGCUCGUUCUGAGCCCAAAGUAGUAGCAACAGAGGAUUGAGCAUCA
B17: chr17:60770872:60770873:+_ENSG00000011028_ENST00000303375|hu_hu|hu_hu_hu_mus_True|8_78 (ssRNA)
RNA: GGGAGUUCUACAGUCCGACGAUCUCUUUAAAAAAAAAAAAAAAAAGACAAACAAUAAUAAUGGCACUCGAGAAUCAAGAACUACAAUAGAGGGUCCGCUUUGAGUUUUUGUUCACAUCGUCCUGCAACGCUGUCGCGGGACUGCAACAGAGGAUUGAGCAUCA
B18: chr17:60770872:60770873:+_ENSG00000011028_ENST00000303375|hu_hu|hu_hu_hu_mus_True|28_88 (ssRNA)
RNA: GGGAGUUCUACAGUCCGACGAUCUCUUUAAAAAAAAAAAAAAAAAGUUUAAAAACAAUAGCACAUUUCGAGAAUCAAGAACUACAAUAGAGGGUCCGCUUUGAGUUGUCCAUGUUCUCGUCCUGCACUGGGACACGGGGACUGCAACAGAGGAUUGAGCAUCA
B19: chr17:60770872:60770873:+_ENSG00000011028_ENST00000303375|hu_hu|hu_hu_hu_mus_True|58_78 (ssRNA)
RNA: GGGAGUUCUACAGUCCGACGAUCUCUUUAAAAAAAAAAAAAAAAAGACAAACAAUAAUAAUGGCACUCGAGAAUCAUCAACUACAGUAGAGGGUCCGCUUUGAGUUUUUGUUCACAUCGUCCUGCACUGGGACACGGGGACUGCAACAGAGGAUUGAGCAUCA
B20: chr17:60770872:60770873:+_ENSG00000011028_ENST00000303375|hu_hu|hu_hu_hu_mus_True|78_88 (ssRNA)
RNA: B19 RNA with A47U, C48U, A49U, C52A, U55C, U77A, C78G, G86A
B21: chr17:60770872:60770873:+_ENSG00000011028_ENST00000303375|hu_hu|hu_hu_hu_mus_True|28_78 (ssRNA)
RNA: GGGAGUUCUACAGUCCGACGAUCUCUUUAAAAAAAAAAAAAAAAAGACAAACAAUAAUAAUGGCACUCGAGAAUCAAGAACUACAAUAGAGGGUCCGCUUUGAGUUGUCCAUGUUCUCGUCCUGCACUGGGACACGGGGACUGCAACAGAGGAUUGAGCAUCA
B22: chr17:60770872:60770873:+_ENSG00000011028_ENST00000303375|hu_hu|hu_hu_hu_mus_True|1_78 (ssRNA)
RNA: B19 RNA with U77A, C78G, G86A, G137A, G138C, G139C, C141G, U142G, G143A
B23: chr17:60770872:60770873:+_ENSG00000011028_ENST00000303375|hu_hu|hu_hu_hu_mus_True|78_78 (ssRNA)
RNA: B19 RNA with U77A, C78G, G86A

Positions count from the first letter of the chain named. The full ranking holds about 24,000 sequences; the median of “enrichment r” is about 0.99, and the highest 2% start at about 3.7. The entries come from a sample that favours the highest values as a whole.

Binding signal data for 23 molecules are collected here from PMC12136788.

In the assay the target is T1, UNK ZnF1-3. The assay can be described thus: nsRBNS (natural sequence RNA bind-n-seq); RBNS binding buffer (assumed for nsRBNS): 25 mM Tris pH 7.5, 150 mM KCl, 3 mM MgCl2, 0.01% Triton X-100, 500 ug/ml BSA, 20 U/ml SUPERase-In, 4 C; UNK is unkempt and MSI1 is Musashi-1; names of the RNAs are library labels; protein concentration not given here; high values mean tight binding.
B1 yielded a binding signal of 1.65 enrichment R.
For B2 the value was 0.818 enrichment R.
For B3 the value was 0.894 enrichment R; for B4, 1.05 enrichment R.
For B5 the value was 4.37 enrichment R.
B6 registered a binding signal of 1.16 enrichment R.
In the case of B7 it was 1.66 enrichment R.
For B8 the value was 2.97 enrichment R; for B9, 0.637 enrichment R; for B10, 5.2 enrichment R.
B11 gave a binding signal of 1.72 enrichment R.
In the case of B12 it was 0.581 enrichment R; in that of B13, 1.19 enrichment R; in that of B14, 1.06 enrichment R.
Regarding B15, the binding signal worked out at 1.35 enrichment R.
For B16 the value was 0.749 enrichment R; for B17, 2.96 enrichment R; for B18, 3.43 enrichment R.
In the case of B19 it was 3.98 enrichment R.
For B20 the value was 5.04 enrichment R; for B21, 3.8 enrichment R.
In turn, B22 displayed a binding signal of 3.55 enrichment R.
In the case of B23 it was 4.14 enrichment R.
